These results are taken from PubChem BioAssay (Tox21).

Values joined by “and” are separate entries in the source; they are usually repeats but may differ in a detail not shown here. Equal values may be shown once. Records with an inconclusive call do not appear. Entries that show only a call come without a potency. A structure can be active in one record and inactive in another. Active and inactive are the calls of the source. Calls follow the shape of the dose curve; as a rule, active = well fitted cell-killing curve with a large enough effect in the repeat runs; inconclusive = weak or mixed curves, or effect the other way; inactive = flat fitted curve, though single readings scatter.
Potency is read from the fitted curve at half-maximal effect.

The nature of the assay: Human pregnane X receptor (PXR) small molecule agonists, qHTS cell viability counter screen (AID 1346977). Also: nearly all actives have a fitted effect of over 50% in size. The settings on record: PXR-Luc HepG2 viability, CellTiter-Fluor, 24 h; series mostly up to 92.4 µM. From the text:
U.S. Tox21 Program National Center for Advancing Translational Sciences [NCATS] NIH Chemical Genomics Center [NCGC] U.S. Environmental Protection Agency [EPA] National Institutes of Environmental Health Sciences [NIEHS] National Toxicology Program [NTP] U.S. Food and Drug Administration [FDA] Tox21 Assay Overview: The human pregnane X receptor (hPXR) regulates the expression of several drug metabolizing enzymes and induction of these proteins is a major mechanism for developing drug resistance in cancer. One such key enzyme catalyzing the drug metabolism is cytochrome P450 3A4 (CYP3A4). Changes in CYP3A4 expression affect drug metabolism, thereby reducing the therapeutic efficacy and altering toxicological response to a drug and which finally causes adverse drug interaction. To screen Tox21 libraries for compounds that activate hPXR-mediated CYP3A4 gene expression, PXR-Luc HepG2 cells were used. Also cytotoxicity of the compounds was tested in parallel by measuring the cell viability using CellTiter-Fluor assay system in the same wells.
Tox21 Assay Protocol Summary: PXR-Luc HepG2 cells were dispensed at 2,000 per well in 5uL of assay medium containing 5% charcoal-stripped FBS into white solid bottom 1536-well plates (Corning Life Sciences, Corning, NY) using a Multidrop Combi (Thermo Scientific, Waltham, MA) dispenser. The assay plates were incubated at 37 C and 5% CO2 for 5hr, and then 23nL of compounds dissolved in DMSO and positive control were transferred using a Pintool station (Wako, San Diego, CA). The assay plates were incubated at 37C and 5% CO2 for 24hr. For cytotoxicity read, after 23hr incubation at 37C, 1uL CellTiter-Fluor reagent (Promega Corporation, Madison, WI) was added to each well of the assay plates using Flying Reagent Dispenser (FRD, Aurora Discovery, San Diego, CA). After 1hr incubation at 37C and 5% CO2, the fluorescence signal was quantified using a ViewLux plate reader (PerkinElmer, Shelton, CT).
Background: Quantitative high-throughput screening tests each substance at several concentrations.
On to `CN(C)CCC(c1ccc(Cl)cc1)c1ccccn1` (stereo not given), for which the Potency was 44.7 µM (active). For `CCCCCC1=CCCC1=O`, the Potency result is “inactive”. For the molecule `CCCCCCCCCCCCS`, the Potency result is “inactive”. On the same count and under the same terms, the same measure for `Cc1ccc(N(C)C)cc1`: “inactive”; for `CC(=O)OCC(=O)[C@@]12N=C(C)O[C@@H]1C[C@H]1[C@@H]3CCC4=CC(=O)C=C[C@]4(C)[C@H]3[C@@H](O)C[C@@]12C`: “inactive”; for `CCCCOC(=O)COc1ccc(Cl)cc1Cl`: “inactive”.

For the molecule `CCCCCC/C(C=O)=C\c1ccccc1`, the Potency entry was “inactive”. On the same count and under the same terms, to `O=C(O)CC(C(=O)O)C(CC(=O)O)C(=O)O` (stereo not given) belongs “inactive”; to `Cc1ccc(S(N)(=O)=O)cc1`, “inactive”; to `CC1CCC2CC1C2(C)C` (stereo not given), “inactive”. On the same count and under the same terms, the same measure for `O=[N+]([O-])c1ccc(/C=C/c2ccc([N+](=O)[O-])cc2S(=O)(=O)O)c(S(=O)(=O)O)c1`: “inactive”. Still for that read-out and setting: the same measure for `CCCCCCCC(=O)OC`: “inactive”. For the molecule `CCCCCCCCCCCCOCCO`, the Potency entry was “inactive”. For `Cc1cc(C)c(C)cc1C`, the Potency result is “inactive”. Turning to `ON=C1CCCCC1`, the Potency entry is “inactive”.

Turning to `O=C(O)[C@H](O)[C@@H](O)[C@H](O)[C@H](O)CO`, the Potency entry was “inactive”.

With `Nc1cc([N+](=O)[O-])ccc1O`, the Potency is 39.8 µM (active) and 54.2 µM (active).

As for `OCc1cccnc1`, the Potency result is “inactive”. Same read-out and setting: to `COS(C)(=O)=O` belongs “inactive”; to `CN(C)CCC(c1ccccc1)c1ccccn1` (stereo not given), “inactive”; to `COc1ccc2cc([C@H](C)C(=O)O)ccc2c1`, “inactive”. Same read-out and setting: to `C[C@H]1C[C@H]2[C@@H]3CCC4=CC(=O)C=C[C@]4(C)[C@@]3(F)[C@@H](O)C[C@]2(C)[C@@]1(O)C(=O)CO` belongs “inactive”.

`c1ccc2scnc2c1`: the Potency entry was “inactive”. Turning to `O=C=NCCCCCCN=C=O`, the Potency entry was “inactive”.

For `CN(C)CCOCCN(C)C`, the Potency entry is “inactive”. The same measure, in the same setting: to `CC(=O)c1ccccc1` belongs “inactive”. Still for that read-out and setting: the same measure for `O=S1(=O)CC=CC1`: 39.8 µM (active) and inactive. Same read-out and setting: to `C[C@H]1C[C@@H]2[C@H]([C@@H](O)C[C@@]3(C)[C@H]2CC[C@]3(O)C(=O)CO)[C@@]2(C)C=CC(=O)C=C12` belongs “inactive”.

Take `CSCCC=O`: the Potency entry was “inactive”. Still for that read-out and setting: to `OC[C@H]1O[C@@](CO)(O[C@H]2O[C@H](CO)[C@@H](O)[C@H](O)[C@H]2O)[C@@H](O)[C@@H]1O` belongs “inactive”; to `COc1ccc(NC(C)=O)cc1N`, “inactive”; to `C=C(C)C(=O)Nc1ccc(Cl)c(Cl)c1`, “inactive”.

In the case of `C[Si](O[Si](C)(C)C)O[Si](C)(C)C`, the Potency result was “inactive”. Same read-out and setting: to `O=C(O)c1cc(O)c(O)c(O)c1` belongs 49 µM (active) and inactive; to `O=C(O)c1cc(=O)c2c(OCC(O)COc3cccc4oc(C(=O)O)cc(=O)c34)cccc2o1`, “inactive”. Regarding `O=c1[nH]c(=O)n([C@H]2C[C@H](O)[C@@H](CO)O2)cc1Br`, the Potency result was “inactive”. Same read-out and setting: to `CCCCCOC(C)=O` belongs “inactive”; to `O=c1[nH]c(=O)n([C@H]2CCCO2)cc1F`, “inactive”.

Consider `NNc1nncc2ccccc12`, for which the activity change, negative = cytotoxicity is 6.87% [at 19 µM] (inactive) and the Potency was 48.6 µM (active).
